Most compounds without a hit are left out; they make up all but 6.6% or so of the library.
HT1080-NT tox = kills 2HG-producing HT-1080-NT fibrosarcoma cells. HT-1080-NT fibrosarcoma viability, CellTiter-Glo ATP luminescence, 48 h. Potency, µM (series often up to 46.1 µM), without a hit: at the highest dose activity, negative = less viability, usual class: cytotoxic. 360,000 tested, 1.6% active. AID 686970;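 further: NT is the 2HG producing partner of a matched IDH1 knockdown line; 0% = DMSO-treated cells and -100% = media-only wells without cells; nearly all actives have a fitted effect of over 55% in size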
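Luminescent CellTiter-Glo readout after 48 hours of compound exposure at 37 degrees C defined viability of HT-1080-NT cells. Activity was normalized to DMSO wells and cell-free media wells; concentration-response curves were fitted and assigned curve classes.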
TGFb SMAD3 inh = inhibitors of TGF-b signaling; AID 588855; 410,000 tested, 1.2% active; HepG2 CAGA-GFP TGF-b/SMAD3 reporter, GFP fluorescence, 18 h; TGF-beta stimulated, 500 pg/mL final; Potency, µM (top dose mostly 46.1 µM), for the others: at the top dose activity, negative = inhibition, actives largely listed as inhibitors; further: on the % scale 0 is the no-effect control and ±100 the full control effect; nearly all actives have a fitted effect of over 65% in size
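Inhibition of TGF-beta-driven CAGA-GFP reporter expression in HEPG2 cells is measured by cellular GFP fluorescence after 18 h stimulation with 500 pg/mL recombinant TGF-beta in 1% FBS medium at 37 degrees C.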
KB-3-1 cytotox = KB-3-1 parental cell cytotoxicity. 400,000 tested, 1.4% active. AID 1347075. KB-3-1 viability, CellTiter-Glo ATP luminescence, 72 h. Potency, µM (highest dose often 46.1 µM), usual class: cytotoxic; further: on the % scale 0 is the no-effect control and ±100 the full control effect; nearly all actives have a fitted effect of over 60% in size
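Luminescent ATP read-out (CellTiter-Glo) measures survival of drug-naive KB-3-1 cells after 72 h compound exposure at 37 °C. Titration series was screened from lowest to highest concentration, with DMSO vehicle plates as background controls.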
HepG2 tox = HepG2 cytotoxicity, counter-screen for TGF-b inhibitors; HepG2 CAGA-GFP viability, ATP luminescence, 18 h; Potency, µM (highest dose often 46.1 µM), for inactives: at the top dose activity change, negative = cytotoxicity, hits mostly cytotoxic; 410,000 tested, 0.76% active
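CellTiter-Glo luminescence gave cytotoxicity after 18 hours at 37 degrees C. The cells were HepG2 CAGA-GFP in 1% FBS DMEM, stimulated with 500 pg/mL TGF-beta after compound addition. %Activity was normalised to no-cell wells (complete cell-killing) and DMSO (no toxicity), and curves were fitted and classified.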
HT1080 IDH1KD tx = HT-1080 IDH1 knockdown cell toxicity (counter line). Potency, µM (highest dose often 46.1 µM), for inactives: at the top dose activity, negative = toxicity, actives largely listed as cytotoxic. AID 686971. HT-1080 IDH1 knockdown viability, ATP luminescence, 48 h. 360,000 tested, 2% active;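 further: 0% = DMSO wells and -100% = cell-free medium wells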
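In this qHTS, HT-1080 cells depleted of IDH1 are exposed for 48 h at 37 °C to compound titrations. Toxicity is scored from CellTiter-Glo luminescence, with DMSO as full viability and medium alone as none.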
KB-V1 cytotox = kills drug-selected multidrug resistant KB-V1 cells | KB-V1 MDR cells viability, CellTiter-Glo, 72 h | Potency, µM (titrated, usually from 46.1 µM), hits mostly cytotoxic | 400,000 tested, 3.4% active | AID 1347076; further: on the % scale 0 is the no-effect control and ±100 the full control effect; nearly all actives have a fitted effect of over 60% in size
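In this primary screen, KB-V1 cells overexpressing P-gp are incubated with library compounds (lowest to highest concentration) for 72 h at 37 degrees C before a luminescent ATP viability read.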
* = called active by the depositor; i = inactive; ? = inconclusive; / = no result given; ! = not active in a repeat; [ ] = another dose, or the depositor's remark. The call rests on the fitted dose curve; in most records, active means well fitted curve in the direction sought with a large enough effect; inconclusive means small, poorly fitted or top-dose-only effect, or another doubt; inactive means no such curve, though single readings can be large; an effect the other way counts as inactive or inconclusive. Potency means the concentration at half of the fitted maximal effect.

SMILES	HT1080-NT tox	TGFb SMAD3 inh	KB-3-1 cytotox	HepG2 tox	HT1080 IDH1KD tx	KB-V1 cytotox
CN(C)CCCN(C(=O)CCc1ccccc1)c1nc2ccc(Br)cc2s1	18µM*	16µM*	?	-102%	?	23µM*
CN(NC(=S)Nc1ccc(OC(F)F)cc1)C(=S)Nc1ccc(OC(F)F)cc1	-2%	?	i	18%	-1%	i
CCC(=O)N1CCc2cc(S(=O)(=O)NC(Cc3ccccc3)C(=O)Nc3ccc(Cl)cc3)ccc21 (stereo not drawn)	/	?	i	-18%	/	i
Cn1c(=O)oc2cc(S(=O)(=O)Nc3ccccc3)ccc21	1%	1%	i	0%	-2%	i
COc1cc([N+](=O)[O-])cc(/C=N/NC(=O)c2ccc(NC(=O)c3ccc(C)cc3)cc2)c1O	?	?	5.2µM*	-72%	?	i
Cc1cc(SCC(=O)Nc2ncc(Cl)cc2Cl)nc2ccccc12	?	-16%	i	-12%	?	6.5µM*
CCOc1ccc(C(=O)Nc2cccc(-c3nc4cccnc4s3)c2C)cc1OCC	/	-26%	/	0%	/	/
COCCn1c(SCc2nnc(-c3ccccc3)o2)nc2sc3c(c2c1=O)CCC3	3%	-2%	i	10%	-1%	6.5µM*
COc1cccc(C(=O)Nc2sc3c(c2C(=O)O)CCCC3)c1	?	2%	18µM*	-5%	-29%	?
COc1ccc(C2CC(=O)Oc3cc(OC)ccc32)cc1 (stereo not drawn)	-2%	-2%	i	0%	1%	i
CCOc1ccc(NC(=O)CN(C)C(=O)c2cc([N+](=O)[O-])ccc2Sc2ccccc2)cc1OCC	-2%	4%	i	0%	-9%	i
Cc1cccnc1NC(=O)CNC(=O)c1cccs1	-5%	-28%	i	-46%	-8%	?
O=C1NC[C@H](Cc2ccccc2)N(C[C@@H]2CCCN2C[C@H](Cc2ccc(O)cc2)N2C[C@H](Cc3ccccc3)N(CC3CCCCCC3)C(=O)C2=O)C1=O	?	/	i	/	?	i
Cn1nc(SCc2ccccc2)c(=O)n(C(c2ccccc2)c2ccccc2)c1=O	6%	?	?	3%	16%	21µM*
O=C(CC1Sc2ccc(C(F)(F)F)cc2NC1=O)Nc1ccc(Cl)c(C(F)(F)F)c1 (stereo not drawn)	/	14µM*	i	-97%	/	i
Cc1c(N/N=C(\C#N)C(=O)c2ccccc2)c(=O)n(-c2ccccc2)n1C	-22%	1%	?	0%	?	?
C[C@H](O)[C@@H]1C(=O)N2CCc3c([nH]c4ccccc34)[C@@H]2C[C@@H]1N(C)C(=O)Nc1cccc2ccccc12	?	?	i	-15%	?	i
CCCCOc1ccc(OCCSc2nc3ccccc3n2CC(=O)O)cc1	-14%	6%	i	0%	-1%	i
CC(=O)c1c(C)oc2ccc(N(C(=O)c3ccncc3)S(=O)(=O)c3ccc(C)cc3C)cc12	/	-4%	?	-23%	/	23µM*
COc1cc(NC(=O)CSc2c3c(nc4ccccc24)CCC3)cc(OC)c1OC	-12%	?	i	-24%	-9%	15µM*
CN(C)c1ccc(-c2c(-c3ccc4c(c3)OCO4)noc2-c2ccsc2)cn1	0%	?	?	-17%	-2%	10µM*!
Cc1cc(C)nc(NC(=O)c2c(-c3ccccc3Cl)noc2C)c1	3%	?	i	-10%	7%	7.3µM*
N/C(=N\N=C/c1ccc(F)cc1)N/N=C\c1ccc(F)cc1	4%	?	i	-131%	1%	i
CC(C)CCNC(=O)c1cnc2sc(N3CCCCC3)nn2c1=O	/	-5%	i	-22%	/	i
CC(C)n1nc(C(=O)Nc2ccccc2N2CCOCC2)c2ccccc2c1=O	-2%	-5%	i	-17%	0%	3.7µM*
SMILES	HT1080-NT tox	TGFb SMAD3 inh	KB-3-1 cytotox	HepG2 tox	HT1080 IDH1KD tx	KB-V1 cytotox
Cc1ccc(N2C(=O)CSC23C(=O)N(Cc2ccccc2F)c2ccccc23)cc1F (stereo not drawn)	/	?	?	-19%	/	10µM*
N=c1c2c(ncn1Cc1ccco1)Oc1c(ccc3ccccc13)C2c1ccccc1 (stereo not drawn)	16µM*	0%	?	-28%	?	?
CCOc1ccc2ncc3c(-c4cccc(OC)c4)nn(-c4ccccc4)c3c2c1	/	?	i	-4%	/	i
CCOC(=O)c1cc(C)n(CC2CCC(C(=O)Nc3ccc(Cl)cc3)CC2)c1C (stereo not drawn)	/	8.9µM*	/	-25%	/	/
CN1CCN(c2ccc([N+](=O)[O-])c(-n3nc(-c4ccccc4)c4ccccc4c3=O)c2)CC1	?	4%	?	-5%	?	13µM*
COc1ccc2c(c1)CCc1c(C(=O)Nc3c(C)nn(Cc4ccc(C)cc4)c3C)noc1-2	/	?	?	-2%	/	i
CCc1nc2ccc(C(=O)N3CCN(C(C)=O)CC3)cn2c1N(C)C(=O)c1cccc(OC)c1	27%	20%	i	3%	2%	i
Cc1ccccc1-n1c(C)nnc1SC(C)C(=O)NCc1ccco1 (stereo not drawn)	/	20%	?	4%	/	i
O=C(c1ccc(S(=O)(=O)Cc2cc(F)ccc2F)c([N+](=O)[O-])c1)N1CCCC1	?	?	i	0%	21µM*	i
CCc1c(C2CC2)ncn1Cc1cccc(-c2ccccc2)c1	21µM*	/	15µM*	/	16µM*	i
O=C(Nc1ccc2oc(-c3ccccc3)nc2c1)c1ccco1	13%	?	i	-1%	-5%	23µM*
CCOc1ccccc1NC(=O)CSc1nc2c(oc3ccccc32)c(=O)n1-c1ccc(F)cc1	/	?	i	-2%	/	i
CC(C)(C)OC[C@H](NC(=O)c1[nH]cnc1C(=O)Nc1ccccc1F)C(=O)OC(C)(C)C	?	?	?	20µM*	?	?
CN(C)CC/C=C1\c2cc(Cl)ccc2Sc2cc(F)c(F)cc21	?	?	i	-128%	-17%	i
COc1ccc(-c2cn3nc(SCC(=O)Nc4ccc(C)c(Cl)c4)ccc3n2)cc1	/	0%	i	7%	/	i

From PubChem
